Source: PubChem BioAssay
This is a sample that favours compounds with a hit; in the whole collection about 12% have one here.
CHX counter – affects cycloheximide protein synthesis inhibition readout, counter-screen; cell reporter, cycloheximide protein synthesis inhibition counterscreen; max response, %; 300,000 tested, 12% active; in the data active = max response mostly above about 13%, no sharp cut-off; inactive = mostly below about 14%; note: read at 38.3 µM for the half of the compounds with a filed dose; 0% is about no effect
Shiga toxin inh – blocks Shiga toxin action in Vero cells; Vero cells, Shiga toxin protein synthesis inhibition reporter; inhibition, % at 38.7 µM; AID 2315; 290,000 tested, 9.2% active; in the data active = inhibition mostly above about 28%, no sharp cut-off; inactive = mostly below about 43%; note: 0% is about no effect
NS1 function inh – inhibitors of influenza NS1 protein function; 270,000 tested, 0.4% active; Potency, µM (titrated, usually from 46.1 µM), inactives show top-dose activity, positive = more growth; note: potency is the fitted concentration of half-maximal effect; actives are rising curves; nearly all actives have a fitted effect of over 50% in size
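S. cerevisiae expressing influenza A NS1, grown in glucose, washed, then diluted 1:100 into pH 6.0 -URA galactose medium with 23 nl compound. Growth recovery read as OD600; NS1-free strain serves as control.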
SARS PLP yeast – SARS-CoV PLP inhibition in yeast; S. cerevisiae expressing SARS-CoV PLpro, growth rescue; Potency, µM (doses to about 32.9 µM), for the others: at the highest dose activity, positive = growth rescue, actives largely listed as activators; 330,000 tested, 0.19% active; AID 485353; note: potency is the fitted concentration of half-maximal effect; 0% is about no effect; nearly all actives have a fitted effect of over 55% in size
* hit, by the source's call; ? = inconclusive; / = no result given; + = active, no number. Unless noted, calls come from the whole dose curve.

SMILES	CHX counter	Shiga toxin inh	NS1 function inh	SARS PLP yeast
CN(C)c1ccc(N=Nc2ccccc2C(=O)OCC(=O)NC2CCCC2)cc1	24*	26*	-12%	-54%
CC(C)(N=NC(C)(C)C(=N)N)C(=N)N	/	/	4%	/
NC(=O)N[C@H](CC(=O)O)C(=O)O	/	/	-3%	/
Cc1cc(C(=O)N/N=C/c2c3ccccc3cc3ccccc23)n[nH]1	10	21	-3%	-3%
CCN(C(=O)COC(=O)c1cc(-c2ccc3cc(OC)ccc3c2)nc2ccccc12)C1CCS(=O)(=O)C1 (centres undefined)	30*	43*	0%	16%
O=C(Nc1cccc([N+](=O)[O-])c1)c1ccncc1	-2	-7	-1%	-6%
Cc1cc(NS(=O)(=O)c2ccc(N3C(=O)C4C5C=CC(C5)C4C3=O)cc2)nc(C)n1 (centres undefined)	14*	16	9%	?
CSCCC(NC(=O)c1ccco1)C(=O)NCCc1ccc(Cl)cc1 (centres undefined)	/	/	/	1%
O=C(CSc1nnc(-c2ccc(O)cc2)o1)Nc1ccccc1Br	28*	76*	5%	-1%
CC(=O)NNc1cc(C)nc(NS(=O)(=O)c2ccc(C)cc2)n1	-3	-2	8%	6%
O=C1CCCCC1Sc1nnc(Nc2ccccc2)s1 (centres undefined)	38*	99*	/	-4%
c1ccc2c(c1)Cn1nnnc1-2	-3	-13	10%	1%
CCOc1cc(S(=O)(=O)NCCCn2ccnc2)ccc1Cl	1	/	-4%	-5%
CN1C(=O)C2C(c3ccc(N(C)C)cc3)=NN(Cc3ccccc3)C2C1=O (centres undefined)	-1	1	/	0%
CC(=O)c1cc(CN2CCN(C(C)C)C(CCO)C2)cs1 (centres undefined)	-2	-4	0%	0%
CSc1ccc(-c2cc(=O)c3ccccc3o2)cc1	40*	34*	-22%	-21%
CC1(C)OCC(COC(=O)Nc2cccnc2)([N+](=O)[O-])CO1	-2	-6	/	4%
O=C(NCCc1c[nH]c2ccccc12)c1c(Cl)nc2sccn12	23*	44	7%	7%
O=C(Nc1nc2cc3c(cc2s1)OCO3)C1=COCCO1	13	10	-6%	-33%
C(=N\Nc1nc2ccccc2[nH]1)/c1ccncc1	33*	69*	/	0%
O=C1CCC([N+](=O)[O-])C(c2cc(Br)ccc2F)N1 (centres undefined)	-1	-1	1%	2%
COC(=O)C1=C(O)/C(=C/c2cccc(OC)c2O)N=C1C	29*	47*	4%	-1%
Cc1nn(-c2ccccc2C(F)(F)F)c(=O)c2noc(C)c12	-2	-5	6%	-1%
N#Cc1ccc(Oc2ccc(NC(=O)C3CC=CCC3C(=O)O)cc2)cc1 (centres undefined)	0	-12	2%	-1%
CCCCCCN1CC(C(=O)OCC)C(=O)C1=O (centres undefined)	-4	18	-17%	-22%
SMILES	CHX counter	Shiga toxin inh	NS1 function inh	SARS PLP yeast
CC(=O)N=C1SC2CS(=O)(=O)CC2N1c1ccc(-c2nc3ccc(C)cc3s2)cc1 (centres undefined)	18*	54*	5%	8%
COc1ccc(Nc2nc(-c3ccccc3)nc3ccccc23)c(OC)c1	-1	13	/	-3%
CC(=O)NC1=NN(C(C)=O)C(c2ccc(C(C)C)cc2)S1 (centres undefined)	16*	5	10%	4%
CCN(CC)C(=O)CCSc1nnc(-c2ccncc2)o1	-3	-7	1%	7%
COc1ccc(NC(=O)CCc2nc(-c3ccc(C)cc3)no2)cc1Cl	18	55	-10%	5%
C=C(C)COc1ccc2oc(C)c(C(=O)OCCOC)c2c1	-1	-9	-38%	-10%
CN1C(=O)C2(N=c3ccccc3=N2)c2ccccc21	-2	-1	-30%	-10%
CC(C)NC(=O)CSc1nncn1-c1ccccc1	8	48	3%	1%
O=[As](O)(O)c1ccc(Cc2ccc([As](=O)(O)O)cc2)cc1	/	/	-39%	/
COc1cccc2cc(C(=O)NC(C)C3CCCO3)c(=O)oc12 (centres undefined)	45*	63*	0%	-1%
CN(C(=O)c1cc(-n2cnnc2)ccc1Cl)c1ccccc1	17*	43*	21%	-17%
O=C(O)CNC(=O)c1ccccc1O	/	/	8%	/
CC(=O)c1cnc2ncnn2c1C	-3	-12	10%	0%
COc1ccc(CCNC(=O)c2cc3c(=O)n4ccccc4nc3n(Cc3ccco3)c2=N)cc1OC	15*	18	11%	-4%
O=C1c2ccccc2/C(=C\c2ccc(Br)s2)N1c1ccccc1	/	/	/	4%
CC(/C=N/NC(=O)c1cc(C2CC2)[nH]n1)=C\c1ccccc1	9.5*	24	0%	0%
CN1CCN(CC(=O)Nc2nc3ccccc3s2)CC1	18*	26	18%	-3%
COc1ccc(CNS(=O)(=O)c2ccc(-n3cnnn3)c(C)c2)cc1	-3	-8	-1%	0%
COc1ccc(CN=CC2=C(O)CC(C)(C)CC2=O)cc1	23*	40	-4%	-10%
COc1ccc(NC(=S)Nc2cccc(C(C)=O)c2)cc1OC	14	18	5%	0%
CC(C)(C)c1ccc(C(=O)N2CCCC2)s1	26*	51*	-4%	-1%
N#Cc1cc(-c2ccccc2)nn1-c1ccccc1	19	16	-84%	12%
CN(C)/C=N/c1nc2ccc3c(c2s1)CCCC3	36*	87*	-79%	0%
COc1ccc(C(=O)C2CCCN(C(=O)c3cccc(N(C)C)c3)C2)cc1OC (centres undefined)	8	-2	-9%	4%
N=c1oc2ccccc2cc1-c1nc(-c2ccccc2)cs1	42*	45*	15%	-3%
SMILES	CHX counter	Shiga toxin inh	NS1 function inh	SARS PLP yeast
O=C(O)CSCc1cccc2ccccc12	/	/	-3%	/
COc1cc(C2c3c(n[nH]c3C)C(=O)N2c2ccc(Br)cc2)ccc1O (centres undefined)	15*	7	10%	2%
Cc1nc(NC(C)C)c2cnn(CCc3ccccc3)c2n1	19*	39	-10%	-4%
CC(C)(C)NC(=O)N1CCN(c2nc(-c3ccccc3)ns2)CC1	35*	108*	-8%	-2%
Cn1c(=O)oc2cc(S(=O)(=O)NCCC(=O)NCCc3ccccc3)ccc21	-1	-3	-1%	0%
O=C(Nc1ccc2oc(-c3ccccc3F)nc2c1)c1ccc([N+](=O)[O-])o1	0	24	3%	-2%
CCc1nnc(NC(=O)C2Cc3ccccc3CN2S(=O)(=O)c2cccs2)s1 (centres undefined)	43*	49*	?	3%
O=C(Nc1ccccc1C(=O)O)/C(=C/c1ccc(Cl)cc1Cl)NC(=O)c1ccco1	1	22	11%	3%
COc1ccc(C(=O)/C=C/Nc2ccc(S(=O)(=O)Nc3onc(C)c3C)cc2)cc1	44*	77*	-29%	18%
CCN(CC)C(=O)CCSc1nnc(-c2ccco2)o1	30*	37	/	2%
CNc1nc(-c2ccc3c(c2)CCN3C(=O)c2ccccc2F)cs1	54*	95*	8%	-3%
O=C(c1ccc(-c2ccccc2)cc1)C1CCCN(Cc2ccn[nH]2)C1 (centres undefined)	1	10	9%	-1%
COc1ccc(C2Cc3ccccc3C(=O)O2)cc1 (centres undefined)	19	+	?	-12%
CN(C)c1ccc(NC(=O)C2C3C=CC(C3)C2C(=O)O)cc1 (centres undefined)	20*	66*	8%	0%
Cc1cc2nnc(SCC(=O)N(C)C3CCS(=O)(=O)C3)n2c2ccccc12 (centres undefined)	12	-9	3%	2%
